Out of some 340,000 compounds screened, about 2,100 (0.62%) were called active.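 Rule for the calls: active = first-screen hits whose inhibition reached a set limit at any dose in the follow-up dose series; inconclusive = inhibition above the set first-screen limit but never retested; inactive = the rest.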 These entries were drawn from the full list. Entries with a potency or affinity are not part of this list.
target: Rac GTPase-activating protein 1 (Homo sapiens) (UniProt Q9H0H5); assay: MgcRacGAP GTPase-activating activity inhibitors, confirmation, biochemical, ADP Hunter fluorescence, primary and confirmatory (AID 624330); details: MgcRacGAP-stimulated Rac1 GTP hydrolysis, at 30 µM, stronger effect = higher value, GST-tagged Rac1 F28L mutant substrate;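 note: fluorescence reports GDP produced by GAP-driven GTP hydrolysis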
Sequence (Q9H0H5 whole entry, looked up): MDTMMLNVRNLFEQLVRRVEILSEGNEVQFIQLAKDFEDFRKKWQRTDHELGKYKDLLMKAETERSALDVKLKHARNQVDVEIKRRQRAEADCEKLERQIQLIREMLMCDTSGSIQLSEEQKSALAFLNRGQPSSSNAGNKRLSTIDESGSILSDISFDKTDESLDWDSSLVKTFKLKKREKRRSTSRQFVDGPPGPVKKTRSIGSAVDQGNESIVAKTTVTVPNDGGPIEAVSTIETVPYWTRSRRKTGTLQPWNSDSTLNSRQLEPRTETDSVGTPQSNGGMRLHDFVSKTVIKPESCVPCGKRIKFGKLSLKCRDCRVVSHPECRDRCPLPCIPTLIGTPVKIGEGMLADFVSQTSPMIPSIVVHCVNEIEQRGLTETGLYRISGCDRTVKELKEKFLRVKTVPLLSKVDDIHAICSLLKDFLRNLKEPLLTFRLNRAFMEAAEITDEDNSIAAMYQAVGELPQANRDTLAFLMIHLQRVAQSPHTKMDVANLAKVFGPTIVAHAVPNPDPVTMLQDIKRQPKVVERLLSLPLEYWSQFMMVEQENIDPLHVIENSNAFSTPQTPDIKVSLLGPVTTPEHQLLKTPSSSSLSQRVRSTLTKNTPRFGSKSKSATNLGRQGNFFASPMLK

inhibition, inactive:
COC(=O)Nc1nnc(-c2ccc(OC)cc2)s1 16%
COc1ccc(C(=O)NNC(=O)COc2ccc(Cl)cc2C)cc1S(=O)(=O)N1CCOCC1 6.89%
O=C(NCCN1CCOCC1)C(Sc1ccccc1)c1ccccc1 (configuration not stated) 15.2%
NCCSc1c(-c2ccc(Cl)cc2)[nH]c2ccccc12 8.34%
O=C(COC(=O)c1c(F)cccc1Cl)NC(=O)Nc1ccc2c(c1)OCCO2 0.21%
CC(=O)NC12CC3CC(C1)CC(C(=O)N1CCN(S(=O)(=O)c4ccccc4[N+](=O)[O-])CC1)(C3)C2 9.33%
COCCNC(=O)c1cc(-c2ccccc2)nn1Cc1cc(C)no1 2.94%
Cc1c(-c2ccccc2)c(=O)oc2cc(O)ccc12 7.91%
O=c1oc2cc(O)ccc2c2ccccc12 17.2%
COc1ccc(F)cc1S(=O)(=O)NCC1CCCO1 (configuration not stated) 1.18%
O=C(CSc1nc(-c2ccco2)cc(C(F)(F)F)n1)Nc1ccc2c(c1)OCO2 4.87%
Cc1nc(Nc2cccc(O)c2)c2c3c(sc2n1)CCC3 10.2%
Cc1ccc(CNc2nc(C)nc3sc4c(c23)CCC4)cc1 5.5%
O=C(c1cccc(S(=O)(=O)N2CCCCCC2)c1)N1CCN(c2ccccc2F)CC1 2.31%
O=C1CCCN1CCC(=O)N1CCCC(Nc2ccc(F)cc2)C1 (configuration not stated) 7.82%
O=C(CCCn1cncn1)N1CCCC(Nc2ccc(F)cc2)C1 (configuration not stated) 5.12%
COc1ccccc1OCC(=O)N1CCCC(Nc2ccc(F)c(F)c2)C1 (configuration not stated) 7.15%
CC(C)c1ccc(NC2CCCN(C(=O)CCCn3cncn3)C2)cc1 (configuration not stated) 6.88%
O=C(CSc1ccccc1)N1CCCC(Nc2ccccc2)C1 (configuration not stated) 8.49%
COc1ccccc1OCC(=O)N1CCCC(Nc2ccc(C)c(C)c2)C1 (configuration not stated) 14.2%
O=C1CCCN1CCC(=O)N1CCCC(Nc2ccc(F)c(F)c2)C1 (configuration not stated) 7.57%
COc1ccc(NC2CCCN(C(=O)CSc3ccccn3)C2)cc1OC (configuration not stated) 30.4%
C[C@@H]1CN([C@@H](C)CO)C(=O)c2cc(Br)cnc2O[C@@H]1CN(C)C(=O)Nc1ccc(F)cc1 9.67%
C[C@H](NC(N)=O)C(=O)OCC(=O)Nc1ccc(OC(F)F)cc1 5.01%
COc1ccc(C2C(C(=O)NCc3ccco3)CCC(=O)N2c2ccc(OC)cc2)cc1 (configuration not stated) -1.81%
O=C(CN1CCCC1)Nc1cccc(Cl)c1 6.77%
CN(CCOc1ccc(Cl)cc1)C(=O)c1cccc(S(=O)(=O)N2CCN(c3ccc(F)cc3)CC2)c1 2.42%
COc1ccc(/C=N/n2c(C)nnc2C)c(OC)c1OC 8.6%
COc1cccc(/C=N/n2c(C3CCCCC3)n[nH]c2=S)c1O 17.5%
COc1ccc(/C=N/n2c(SC)nnc2-c2ccccc2)cc1C 12.1%
COc1ccc(/C=N/n2c(-c3ccc(C)cc3)n[nH]c2=S)cc1OC 8.75%
COc1cccc(/C=N/n2c(-c3n[nH]c4c3CCC4)n[nH]c2=S)c1OC 10.4%
COc1ccc(/C=N/n2c(SC)nnc2-c2ccccc2)c(OC)c1OC 10.5%
COc1ccc(/C=C/C(=O)OC2CCCCC2CN(C)C)cc1 (configuration not stated) 1.25%
CCN1CNC(=S)N(c2cccc(C)c2C)C1 7.09%
O=C(O)C1(S(=O)(=O)c2ccc(Cl)cc2)CCC1 6.58%
Cc1cccc(N2N=C(C(=O)Nc3nc(C)cs3)CCC2=O)c1 10.5%
O=C(Nc1cccnc1)c1ccccc1F 6.52%
O=C1Nc2ccccc2/C1=N\N1CCOCC1 3.01%
O=C1Nc2ccccc2C1=NN1CCCCCC1 -3.27%
CCN(Cc1ccccc1)S(=O)(=O)c1ccc(S(=O)(=O)N2CCN(CCC#N)CC2)cc1 -2.32%
Cc1ccc(NC(=O)CN(C)C(=O)CCSc2ccc(F)cc2)cc1 5.93%
COc1cccc(CN(C)C(=O)c2ccc(C)c(S(=O)(=O)N3CCCCC3)c2)c1 3.14%
COCCN(C(=O)CNC(=O)c1cccs1)C(C(=O)NC1CCCC1)c1cccs1 (configuration not stated) 8.07%
COc1ccc(NC(=S)NCCSc2ccc(Cl)cc2)c(OC)c1 -1.73%
c1ccc(Nc2ccc3c4c(cccc24)CC3)cc1 16.2%
CC(=O)Nc1ccc2c3c(cccc13)CC2 3.29%
O=[N+]([O-])c1ccccc1N=Nc1ccc(O)cc1 9.07%
COCc1[nH][nH]c(=O)c1C=Nc1ccccc1 9.38%
O=C(OCc1ccccc1Cl)c1cccnc1Cl -1.97%
CCCCn1c(N)c(N(CCOC)C(=O)C(C)N2C(=O)c3ccccc3C2=O)c(=O)[nH]c1=O (configuration not stated) 0.26%
CC(OC(=O)c1ccc(Cl)c([N+](=O)[O-])c1)C(=O)N1CCN(Cc2ccccc2)CC1 (configuration not stated) 3.69%
CCOc1ccccc1C(=O)NCC(=O)N(C)Cc1ccccc1C 6.49%
COc1ccccc1N(C)S(=O)(=O)c1ccc(C(=O)Nc2cccc(Br)c2)cc1 4.53%
COc1cccc(-n2c(=O)c3ccccc3n3c(=S)[nH]nc23)c1 13.7%
CCc1ccc(-n2c(=O)c3ccccc3n3c(=S)[nH]nc23)cc1 12.2%
CCOC(=O)c1oc2ccccc2c1NC(=O)C(C)(C)C 4.02%
O=C(c1ccccc1)c1ccc(N2CCOCC2)c(F)c1 9.91%
Cc1cccc(C(=O)N2CCC(N3CCC(C(=O)N4CCOCC4)CC3)CC2)c1 7.61%
CCC1Sc2ccccc2N(CC(=O)NC2CC2)C1=O (configuration not stated) -0.26%
O=C(O)c1cccc(N2C(=O)C=CC2=O)c1 9.07%
Cc1cc(C)cc(N2C(=O)C=CC2=O)c1 1.25%
